Only some compounds are listed: those with a hit (about 18% of all), similar ones and a draw of the others.
GCN5L2 inh: blocks human GCN5L2 histone acetyltransferase; GCN5L2 HAT assay, ThioGlo1 CoA-SH fluorescence; Potency, µM (top dose mostly 58.9 µM), for inactives: top-dose activity change, negative = inhibition, actives largely listed as inhibitors; 390,000 compounds, 0.21% hits; AID 504327
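Titration-based screen in which CoA formation is detected via maleimide probe ThioGlo1 (50uM) turning fluorescent on thiol reaction; substrates H3(1-25) 75uM and acetyl-CoA 70uM, GCN5L2 20nM, 20 min incubation at room temperature.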
TDP1 block: inhibitors of human tyrosyl-DNA phosphodiesterase TDP1; recombinant TDP1, AlphaScreen DNA substrate cleavage; 350,000 compounds, 0.28% hits; Q9NUW8; Potency, µM (top dose mostly 130 µM), inactives show at the top dose activity change, negative = inhibition, actives largely listed as inhibitors; note: nearly all actives have a fitted effect of over 40% in size
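AlphaScreen read-out: signal falls as enzyme removes the 3' tyrosine-FITC from a 5'-biotinylated DNA oligo (15 nM, 5 min, RT). Enzyme was E. coli-made recombinant Tdp1 at 1 nM, exposed to compound for 15 min beforehand; beads 10 ug/ml, 10 min.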
VDR inhibitor: vitamin D3 receptor (human) inhibition; AID 504847; Potency, µM, without a hit: max response, negative = inhibition, usual class: inhibitors; P11473; 400,000 compounds, 0.93% hits; VDR-SRC2-3 peptide fluorescence polarization, 2 h
Target sequence (P11473 whole entry, looked up): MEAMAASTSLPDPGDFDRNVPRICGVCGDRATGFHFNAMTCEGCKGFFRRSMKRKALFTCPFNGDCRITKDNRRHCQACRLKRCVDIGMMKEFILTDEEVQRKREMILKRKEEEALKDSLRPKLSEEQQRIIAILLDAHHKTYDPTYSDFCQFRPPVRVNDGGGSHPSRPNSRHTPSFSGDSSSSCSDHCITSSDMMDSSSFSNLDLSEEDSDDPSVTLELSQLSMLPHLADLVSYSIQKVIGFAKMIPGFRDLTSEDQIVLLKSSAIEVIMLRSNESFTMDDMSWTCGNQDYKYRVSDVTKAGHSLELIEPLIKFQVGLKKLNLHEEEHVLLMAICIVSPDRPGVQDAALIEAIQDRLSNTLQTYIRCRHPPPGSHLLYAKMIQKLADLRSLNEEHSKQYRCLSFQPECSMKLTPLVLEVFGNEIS
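Fluorescence polarization assay measuring small-molecule disruption of VDR binding to the coregulator peptide SRC2-3. Compounds were pin-transferred (23 nl) into the reagent mix and incubated 2 h at room temperature before reading.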
PLK1 PBD block: inhibitors of human PLK1 polo-box domain binding; AID 720504; 360,000 compounds, 2.8% hits; Plk1 PBD binding of FITC phosphopeptide, fluorescence polarization; P53350; Potency, µM, for the others: max response, negative = inhibition, usual class: inhibitors; note: series mostly up to about 57 µM; nearly all actives have a fitted effect of over 65% in size
TDP1 cell CPT: DT40-hTDP1 cell growth loss with CPT. 420,000 compounds, 12% hits. chicken DT40 Tdp1-/-;hTDP1 cells + 20 nM CPT, ATP luminescence, 48 h. Potency, µM (highest dose often 46.2 µM), for inactives: top-dose activity change, negative = growth inhibition, hits mostly inhibitors. AID 686979; note: nearly all actives have a fitted effect of over 55% in size
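Chicken DT40 Tdp1-/- cells stably complemented with human TDP1 were seeded at 400 cells/well in medium containing 20 nM camptothecin, exposed to pin-transferred compounds, and grown at 37 °C for at least 48 hr. Viability was read as ATP luminescence.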
DT40 TDP1 no CPT: qHTS for Inhibitors of human tyrosyl-DNA phosphodiesterase 1 (TDP1): qHTS in cells in absence of CPT; 420,000 compounds, 15% hits; Potency, µM (highest dose often 46.2 µM), for inactives: at the highest dose activity change, negative = growth inhibition, most hits filed as inhibitors; DT40 Tdp1-/- hTDP1 cells, no CPT, ATP luminescence, 48 h; AID 686978, 2013; note: nearly all actives have a fitted effect of over 55% in size
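Luminescent ATP content (CellTiter-Glo) served as the growth readout. Knockout chicken DT40 cells expressing human TDP1 were exposed to compounds without camptothecin for a minimum 48 hr at 37 °C.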
* hit, by the source's call; ? = inconclusive; / = no result shown; [ ] = another dose, or the depositor's remark. Calls come from the whole dose curve; as a rule, active = well fitted curve in the direction sought with a large enough effect; inconclusive = small, poorly fitted or top-dose-only effect, or another doubt; inactive = no such curve, though single readings can be large; an effect the other way counts as inactive or inconclusive. % is set by controls: 0 for no effect and ±100 for the full control effect; potency is the fitted concentration of half-maximal effect.

SMILES	GCN5L2 inh	TDP1 block	VDR inhibitor	PLK1 PBD block	TDP1 cell CPT	DT40 TDP1 no CPT
O=C(O)c1c(C(=O)O)c2ccccc2[nH]c1=O	/	/	-5.5%	/	-18.4%[9.04 µM]	-8.6%[9.04 µM]
Cc1cccc(CN2CCN(CC(=O)NCc3ccc(Cl)cc3)C2=O)c1	-5.7%	-4.3%[12.3 µM]	-4.9%	/	0.7%	?
Cc1cccc(OCCn2c(=S)[nH]c3ccccc32)c1	-22.3%	-2.6%	?	5.97µM*	23.1µM*	?
CCc1ccc(-c2cc(C)no2)cc1S(=O)(=O)Nc1cc(OC)c(OC)c(OC)c1	1.2%	7.9%	3.9%	/	16.4µM*	16.4µM*
C#CC[N+]1(CC#Cc2cccc3ccccc23)CCOCC1	-0.2%	6.0%	10.1%	-20.4%	?	?
OC(c1ccc(F)c(F)c1)c1nc(-c2ccc(F)c(Cl)c2)cs1 (stereo not given)	/	/	/	-5.5%	?	-28.8%
COc1cc(/C=C/C=C2/CC/C(=C/C=C/c3ccc(O)c(OC)c3)C2=O)ccc1O	/	/	?	6.6%	2.31µM*	2.59µM*
CCCn1c(SCc2nc(-c3ccccc3C)no2)nnc1-c1ccc(Cl)cc1	-12.8%	7.4%	13.0%	/	13µM*	16.4µM*
COC(=O)c1ccc(C(NC(=O)OCc2ccccc2)/C(C)=C/[C@@H](C)C(=O)NCCN2CCOCC2)cc1 (stereo not given in full)	/	3.3%	/	/	/	/
COCCN(C(=O)COC(=O)Cc1coc2cc(C)ccc12)c1c(N)n(Cc2ccccc2)c(=O)[nH]c1=O	-12.3%	28.2µM*	-8.4%	-9.9%	-9.0%	-16.0%
COC(=O)c1ccc(C(=O)OC)c(NC(=O)c2cnn3c(C(F)F)cc(-c4ccc(C)cc4)nc23)c1	1.6%	-1.1%	?	/	-19.3%	1.2%
CCCCCCc1cc2cc(C(=O)Nc3ccccc3)c(=O)oc2cc1O	-1.2%	5.5%	5.2%	-9.6%	3.26µM*	3.66µM*
CCOC(=O)[C@]12CCCC=C1N(Cc1cccc3ccccc13)C(=O)[C@H](CC(=O)NCCCOC)C2	/	/	/	4.1%	?	?
COC(=O)C1=C(N)Oc2cc(N(C)C)ccc2C1c1ccccc1OC (stereo not given)	-16.7%	11.5%	4.3%	-9.2%	4.61µM*	4.61µM*
COC(=O)[C@]1(Cc2ccccc2)N[C@H](c2ccc(-c3cc(C(C)=O)cs3)cc2)[C@@H]2C(=O)N(C)C(=O)[C@@H]21	-9.4%	/	11.3%	-7.5%	16.4µM*	23.1µM*
CN(C)c1ncnc2ccc(-c3cccc(NS(C)(=O)=O)c3)cc12	-15.8%	/	-16.9%	/	20.6µM*	16.4µM*
O=C(COC(=O)c1ccccc1)NCC1COc2ccccc2O1 (stereo not given)	/	/	/	-2.7%	-20.2%	-0.7%
O=c1[nH]c(=S)[nH]c(-c2ccccc2)c1Cc1c(O)ccc2ccccc12	?	/	22.4µM*	/	/	/
O=c1cnc2cnc(Oc3ccccc3)nc2n1CCc1ccccc1	-13.2%	/	-5.4%	/	14.6%	-17.9%
CCN(c1ccccc1)S(=O)(=O)c1ccc(C(=O)Nc2cccc(NC(C)=O)c2)cc1	-6.3%	0.8%	17.1%	6.2%	?	-21.5%
CC(C)(C)NC(=O)C(c1ccccc1)n1c(=O)c(-c2cc3ccccc3[nH]2)nc2ccccc21 (stereo not given)	/	/	/	-7.1%	?	?
O=C(O)c1cc(-c2ccc(/C=N/Nc3ccc(Cl)cc3)o2)ccc1Cl	-21.8%	0.0%	-29.2%	29.9µM*	-3.4%	-7.1%
Cc1cc(OCC(=O)NCc2cccnc2)ccc1[N+](=O)[O-]	-25.7%	3.7%	-23.6%	-7.6%	-2.0%	-9.6%
Cc1cccc(C(=O)NCC2Cc3cc(F)cc(-c4cnccn4)c3O2)n1 (stereo not given)	/	/	/	/	3.4%[9.04 µM]	?
COc1cc(/C=N/NC(=O)c2cc(-c3cccn3C)n[nH]2)cc(OC)c1OC	-1.7%	6.7%	0.9%	-16.9%	20.6µM*	20.6µM*
SMILES	GCN5L2 inh	TDP1 block	VDR inhibitor	PLK1 PBD block	TDP1 cell CPT	DT40 TDP1 no CPT
COc1cc(CN2C[C@@H](CO)O[C@@H](n3cnc4c(NC5CCCC5)ncnc43)C2)cc(OC)c1OC	/	/	/	-6.7%	-7.5%	?
CC(C)C[C@H]1CN=C(Nc2ccccc2)N1CC1CCC(C(C)(C)C)CC1 (stereo not given in full)	-0.3%	0.8%	2.0%	1.9%	5.8µM*	6.51µM*
COc1cccc(NC(=O)c2oc3ccccc3c2NC(=O)c2cc3ccccc3o2)c1	-2.5%	1.3%	1.5%	/	13µM*	18.4µM*
Cc1ccc(N2CCN(C(=O)C(=O)c3cccc(Br)c3)CC2)cc1	/	/	/	-6.2%	?	?
CC(C)Cc1nc2ccccc2[nH]1	2.4%	/	0.2%	5.5%	19.6%	-17.0%
COc1cc(C(C)=O)ccc1OCC(=O)Nc1ccc(C)c(S(=O)(=O)N2CCCCCC2)c1	-6.4%	-2.4%	-2.6%	-10.6%	8.2µM*	16.4µM*
Clc1ccccc1Nc1nc(NCC2CC2)nc2ccsc12	/	/	/	-4.7%	20.6µM*	20.6µM*
COc1cccc(C(=O)N2CC(=O)Nc3ccc(C)cc3C2c2ccc(F)cc2)c1OC (stereo not given)	-0.9%	5.9%	2.0%	/	?	?
CCN(CC(=O)Nc1ccccc1OC)Cc1csc(CC(=O)Nc2ccc(C)cc2)n1	-9.4%	1.6%	-4.5%	-2.4%	25.9µM*	16.4µM*
Cc1nc(SCC(=O)Nc2ccc3[nH]c(=O)[nH]c3c2)nc(C)c1C	0.8%	0.8%	?	?	-17.0%	-9.9%
COC(=O)CCN1CCc2cc(N=Nc3ccc([N+](=O)[O-])cc3)ccc21	-1.5%	/	-23.5%	-4.2%	-8.7%	-28.2%
FC(F)(F)c1ccccc1NC(=S)N1CCCCCC1	4.1%	-2.1%	10.1%	-8.9%	-15.9%	5.4%
c1cc2c3c(c1)ccc1cccc(c13)C2	/	7.0%	/	/	/	/
COc1ccc(C(=O)Nc2cccc(-c3ccc(N4CCOCC4)nn3)c2)cc1OC	-12.2%	/	10.0%	-1.1%	18.4µM*	9.2µM*
COc1ccc(N(CC(=O)NCCc2ccccc2)S(=O)(=O)c2ccc(OC)c(OC)c2)cc1	6.7%	-1.3%[12.3 µM]	-3.9%	/	-15.4%	-28.0%
COc1ccc(OCc2cc(C(=O)N3CCC(OC)CC3)no2)c2ccccc12	-10.4%	9.5%	7.0%	-3.2%	23.1µM*	14.6µM*
C#CC[N+](C)(C)CC#Cc1ccc(C)cc1	2.0%	3.8%	-8.9%	-8.9%	-13.0%	-5.9%
O=C(NCCc1ccccc1)C(=O)NCCC1CCCCN1S(=O)(=O)c1ccccc1 (stereo not given)	-0.4%	-2.0%	-5.0%	-18.2%	?	?
